Inconclusive results are not listed. Calls of active or inactive are those of the source. Unless noted, calls follow the shape of the dose curve; as a rule, active = well fitted curve in the direction sought with a large enough effect in the repeat runs; inconclusive = weak or mixed curves; inactive = no such curve, though single readings can be large; an effect the other way counts as inactive or inconclusive.
Experiments:
[1] = qHTS assay to identify small molecule agonists of the peroxisome proliferator-activated receptor delta (PPARd) signaling pathway - cell viability counter screen (AID 743211); conditions: PPARd-bla HEK293H viability, CellTiter-Glo luminescence, 17 h; series mostly up to 62.6 µM; also: nearly all actives have a fitted effect of over 55% in size
In short: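 Viability of GeneBLAzer PPARd UAS-bla HEK293H cells was assessed after 17 h compound incubation at 37C, using CellTiter-Glo reagent added after the reporter read and luminescence recorded 30 min later.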

[2] = target: Peroxisome proliferator-activated receptor delta (Homo sapiens) (UniProt Q03181); experiment: qHTS assay to identify small molecule agonists of the peroxisome proliferator-activated receptor delta (PPARd) signaling pathway (AID 743212; calls by dose curve); conditions: HEK293H PPARd-UAS-bla, beta-lactamase FRET ratio, 17 h; series mostly up to 62.6 µM
Sequence of Peroxisome proliferator-activated receptor delta (Homo sapiens) (Q03181 whole entry, looked up): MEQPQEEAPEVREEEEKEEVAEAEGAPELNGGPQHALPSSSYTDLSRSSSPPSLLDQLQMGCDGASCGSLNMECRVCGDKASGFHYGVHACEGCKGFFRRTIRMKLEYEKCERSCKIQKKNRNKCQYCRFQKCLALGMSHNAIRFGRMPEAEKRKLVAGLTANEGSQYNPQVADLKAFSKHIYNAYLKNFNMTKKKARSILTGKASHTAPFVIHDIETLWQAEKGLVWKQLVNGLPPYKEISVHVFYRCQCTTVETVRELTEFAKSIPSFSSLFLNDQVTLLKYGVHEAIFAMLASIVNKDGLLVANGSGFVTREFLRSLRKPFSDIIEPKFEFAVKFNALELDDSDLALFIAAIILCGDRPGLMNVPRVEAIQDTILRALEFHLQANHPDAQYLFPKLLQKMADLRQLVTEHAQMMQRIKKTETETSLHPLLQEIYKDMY
In short: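 Read-out: beta-lactamase FRET fluorescence after 2 h room-temperature incubation with LiveBLAzer B/G substrate. Cells were HEK293H carrying a UAS-bla reporter for PPARd, treated at 37 C with DMSO-dissolved compounds.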

[3] = qHTS assay to identify small molecule antagonists of the peroxisome proliferator-activated receptor delta (PPARd) signaling pathway - cell viability counter screen (AID 743213); conditions: PPARd-bla HEK293H viability, CellTiter-Glo luminescence, 17 h; series mostly up to 62 µM; also: nearly all actives have a fitted effect of over 50% in size
In short: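 HEK293H cells with the PPARd UAS-bla reporter, co-treated 17 h at 37 C with compounds and L165041 (300 nM final), were lysed with CellTiter-Glo. Luminescence indicated viable cell content.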

[4] = target: Peroxisome proliferator-activated receptor delta (Homo sapiens) (UniProt Q03181); experiment: qHTS assay to identify small molecule antagonists of the peroxisome proliferator-activated receptor delta (PPARd) signaling pathway (AID 743215; active = well fitted inhibition curve with a large enough effect in the signal ratio in the repeat runs, not every such curve was filed as active; the % refers to the signal ratio;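 also: cells stimulated with agonist L165041 at 300 nM final during compound exposure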); conditions: HEK293H PPARd-UAS-bla, beta-lactamase FRET ratio, antagonist, 17 h; series mostly up to 62 µM
In short: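 Fluorescence from cleaved LiveBLAzer B/G FRET substrate (2 h, room temperature) reports PPARd-driven beta-lactamase in HEK293H UAS-bla cells. Cells had been treated 17 h at 37 C with compound plus 300 nM final L165041.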

[5] = qHTS assay to identify small molecule agonists of the farnesoid-X-receptor (FXR) signaling pathway - cell viability counter screen (AID 743218); conditions: FXR-bla HEK293T viability, CellTiter-Glo luminescence, 16 h; series mostly up to 62.6 µM; also: nearly all actives have a fitted effect of over 45% in size
In short: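 Readout: CellTiter-Glo luminescence, 30 min RT, multiplexed after the FXR-bla FRET reading. HEK 293T FXR-UAS-bla cells received compound 5 h post-plating and were incubated 16 h at 37 C.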

[6] = qHTS assay to identify small molecule antagonists of the farnesoid-X-receptor (FXR) signaling pathway - cell viability counter screen (AID 743221; active = well fitted cell-killing curve with a large enough effect in the repeat runs, not every such curve was filed as active; also: nearly all actives have a fitted effect of over 50% in size); conditions: FXR-bla HEK293T viability, CellTiter-Glo luminescence, 16 h; series mostly up to 62.6 µM
In short: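 Quantitative HTS of the Tox21 10K library run in parallel with the beta-lactamase reporter read. HEK 293T cells carrying a UAS-driven bla reporter got compound and 50 uM CDCA (final) for 16 h; ATP-based luminescence followed.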

[7] = target: Vitamin D3 receptor (Homo sapiens) (UniProt P11473); experiment: qHTS assay to identify small molecule agonists of the vitamin D receptor (VDR) signaling pathway (AID 743222; calls by dose curve); conditions: HEK293T VDR-UAS-bla, beta-lactamase FRET ratio, 16 h; series mostly up to 63.5 µM
Sequence of Vitamin D3 receptor (Homo sapiens) (P11473 whole entry, looked up): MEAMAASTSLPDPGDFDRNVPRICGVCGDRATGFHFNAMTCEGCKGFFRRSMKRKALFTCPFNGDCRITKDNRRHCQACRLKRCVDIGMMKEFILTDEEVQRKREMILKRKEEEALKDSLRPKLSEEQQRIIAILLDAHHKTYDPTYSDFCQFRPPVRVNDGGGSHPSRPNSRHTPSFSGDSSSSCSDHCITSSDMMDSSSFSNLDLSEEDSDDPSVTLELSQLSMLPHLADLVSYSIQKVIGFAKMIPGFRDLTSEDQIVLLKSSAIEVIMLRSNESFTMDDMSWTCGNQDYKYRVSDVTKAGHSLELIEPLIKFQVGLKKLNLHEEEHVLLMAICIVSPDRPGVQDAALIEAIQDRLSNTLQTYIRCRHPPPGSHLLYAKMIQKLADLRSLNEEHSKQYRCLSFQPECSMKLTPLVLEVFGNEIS
In short: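 Following 4 h attachment at 37C, VDR-bla cells (2,000 per well) received DMSO-dissolved compounds or controls. After 16 h incubation, LiveBLAzer B/G FRET substrate was added and fluorescence read 2 h later at room temperature.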

[8] = target: Vitamin D3 receptor (Homo sapiens) (UniProt P11473); experiment: qHTS assay to identify small molecule antagonists of the vitamin D receptor (VDR) signaling pathway (AID 743223; active = well fitted inhibition curve with a large enough effect in the signal ratio in the repeat runs, not every such curve was filed as active; the % refers to the signal ratio); conditions: VDR-UAS-bla HEK293T, beta-lactamase FRET ratio, 16 h; series mostly up to 61 µM
In short: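 Fluorescence from LiveBLAzer B/G FRET substrate, read after 2 h at room temperature, reflects beta-lactamase reporter activity in VDR-bla cells treated 16 h at 37C with compounds and agonist 1alpha,25-dihydroxyvitamin D3 (3 nM final).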

[9] = target: Bile acid receptor (Homo sapiens) (UniProt Q96RI1); experiment: qHTS assay to identify small molecule agonists of the farnesoid-X-receptor (FXR) signaling pathway (AID 743220; active = well fitted activation curve with a large enough effect in the signal ratio in the repeat runs, not every such curve was filed as active; the % refers to the signal ratio); conditions: HEK293T FXR-UAS-bla, beta-lactamase FRET ratio, 16 h; series mostly up to 62.6 µM
Sequence of Bile acid receptor (Homo sapiens) (Q96RI1 whole entry, looked up): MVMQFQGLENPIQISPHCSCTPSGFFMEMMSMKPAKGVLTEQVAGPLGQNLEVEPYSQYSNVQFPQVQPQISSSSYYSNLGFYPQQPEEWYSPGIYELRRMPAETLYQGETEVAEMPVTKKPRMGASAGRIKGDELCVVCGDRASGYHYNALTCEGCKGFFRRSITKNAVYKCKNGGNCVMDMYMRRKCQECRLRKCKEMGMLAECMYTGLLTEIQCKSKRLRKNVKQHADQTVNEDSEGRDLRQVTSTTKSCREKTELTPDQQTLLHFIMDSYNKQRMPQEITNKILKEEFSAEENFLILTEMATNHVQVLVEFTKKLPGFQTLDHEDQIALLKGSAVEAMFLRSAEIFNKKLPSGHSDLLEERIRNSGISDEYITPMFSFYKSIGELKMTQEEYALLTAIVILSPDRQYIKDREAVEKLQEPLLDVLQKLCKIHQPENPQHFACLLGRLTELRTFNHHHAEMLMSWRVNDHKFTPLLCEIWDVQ
In short: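 FXR-UAS-bla HEK 293T cells carrying a UAS-driven beta-lactamase reporter were plated for 5 h at 37C/5% CO2, then exposed to DMSO-dissolved Tox21 10K compounds for 16 h at 37C. A LiveBLAzer B/G FRET substrate was loaded for 2 h at room temperature before fluorescence reading.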

[10] = target: Bile acid receptor (Homo sapiens) (UniProt Q96RI1); experiment: qHTS assay to identify small molecule antagonists of the farnesoid-X-receptor (FXR) signaling pathway (AID 743217; active = well fitted inhibition curve with a large enough effect in the signal ratio in the repeat runs, not every such curve was filed as active; the % refers to the signal ratio); conditions: HEK293T FXR-UAS-bla, beta-lactamase ratio, CDCA-stimulated, 16 h; series mostly up to 62.6 µM
In short: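 FRET fluorescence after 2 h room-temperature LiveBLAzer loading gives the readout. Prior step: FXR-bla HEK 293T cells, seeded and incubated 5 h, received test compounds plus 50 uM final CDCA for 16 h at 37 °C.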

Measured: Potency

COP(=S)(OC)Oc1ccc(SC)c(C)c1
not listed: [9] | [10]
inactive: all other assays above

ClCCOCCCl
not listed: [7] | [8] | [10]
inactive: all other assays above

O=[N+]([O-])c1cc([As](=O)(O)O)ccc1O
not listed: [6] | [9] | [10]
inactive: all other assays above

Sc1ccccc1
not listed: [6] | [9] | [10]
inactive: all other assays above

Nc1nc(N)nc(NC2CC2)n1
not listed: [7] | [8] | [10]
inactive: all other assays above

C=CCN=C=S
not listed: [10]
inactive: all other assays above

Cc1cc(Cl)ccc1OC(C)C(=O)O (stereo not given)
inactive: [1] | [2] | [3] | [4] | [5] | [6]

O=C(O)CCCc1ccc(N(CCCl)CCCl)cc1
not listed: [10]
inactive: all other assays above

CC(C)(C)C(=O)CCl
not listed: [6] | [9] | [10]
inactive: all other assays above

CCCOC(=O)c1ccccc1C(=O)OCCC
inactive: [1] | [2] | [3] | [4] | [5] | [9]

O=C(O)COc1ccccc1
not listed: [9] | [10]
inactive: all other assays above

CN(C)CCC#N
not listed: [6] | [9] | [10]
inactive: all other assays above

CCOP(=S)(OCC)Oc1ccc([N+](=O)[O-])cc1
inactive: [1] | [2] | [3] | [4] | [5] | [6]

CCNc1nc(Cl)nc(NC(C)C)n1
not listed: [9] | [10]
inactive: all other assays above

Cl/C=C/Cl
not listed: [9] | [10]
inactive: all other assays above

OCC(O)CCl (stereo not given)
not listed: [6] | [9] | [10]
inactive: all other assays above

COc1nc(NC(C)C)nc(NC(C)C)n1
not listed: [6] | [10]
inactive: all other assays above

CN1C(=O)CCS(=O)(=O)C1c1ccc(Cl)cc1 (stereo not given)
not listed: [9] | [10]
inactive: all other assays above

Clc1cnc(Oc2ccc(Oc3ncc(Cl)cc3Cl)cc2)c(Cl)c1
not listed: [5] | [6] | [10]
inactive: all other assays above

Cc1cccc(N)c1
not listed: [6] | [9] | [10]
inactive: all other assays above

Cc1cccc(C)c1N
inactive: [1] | [2] | [3] | [4] | [5] | [9]

C[C@H]1C(=O)O[C@@H]2CCN3CC=C(COC(=O)[C@](C)(O)[C@]1(C)O)[C@H]23
not listed: [10]
inactive: all other assays above

Nc1ncc([N+](=O)[O-])s1
not listed: [6] | [10]
inactive: all other assays above

O=C(O)C1C(C(=O)O)C2(Cl)C(Cl)=C(Cl)C1(Cl)C2(Cl)Cl (stereo not given)
not listed: [7] | [8] | [10]
inactive: all other assays above

CNC(=O)Oc1cccc2ccccc12
not listed: [6] | [10]
inactive: all other assays above

CC(C)CCCCCCOC(=O)c1ccccc1C(=O)OCCCCCCC(C)C
not listed: [6] | [10]
inactive: all other assays above

CCOc1ccc(N)cc1
not listed: [10]
inactive: all other assays above

O=C/C=C/c1ccccc1
not listed: [6] | [9] | [10]
inactive: all other assays above

COc1cc(-c2ccc(N)c(OC)c2)ccc1N
not listed: [9] | [10]
inactive: all other assays above

CN(C)C(=O)Nc1cccc(C(F)(F)F)c1
not listed: [6] | [9] | [10]
inactive: all other assays above

Cc1cccc(N)c1C
not listed: [2] | [6] | [10]
inactive: all other assays above

CN(C)C(=O)Cl
not listed: [2] | [9] | [10]
inactive: all other assays above

C=CC(=O)OCCCCCC(C)C
not listed: [2] | [10]
inactive: all other assays above

CCOC(=O)CC(SP(=O)(OC)OC)C(=O)OCC (stereo not given)
not listed: [2] | [7] | [8]
inactive: all other assays above

COC(=O)Nc1cccc(OC(=O)Nc2cccc(C)c2)c1
inactive: [1] | [3] | [4] | [5] | [9] | [6]

Nc1cc(Cl)cc(Cl)c1
not listed: [2] | [10]
inactive: all other assays above

[N-]=[N+]=CC(=O)OC[C@H](N)C(=O)O
not listed: [2] | [10]
inactive: all other assays above

Cc1ccc(O)c(C)c1
inactive: [1] | [3] | [4] | [5]

FC(F)(F)c1ccc(Cl)cc1
not listed: [2] | [10]
inactive: all other assays above

N#CN=C(N)N
not listed: [2] | [10]
inactive: all other assays above
